Among the data in PubChem BioAssay (EPA / NIEHS) are AC50 and outcome values, retold here.

The structures appear in SMILES notation. Results filed as inconclusive are left out. The source made the active and inactive calls. The calls were made as follows, unless noted: active = hit-call score of the fitted dose curve at least 0.9, where 1 is the maximum; inconclusive = response in the unintended direction; inactive = score below 0.9.

One assay deals with SERPINA7 (gene 6906). Put plainly: CCTE_GLTED_hTBG: CCTE's human Thyroxine-binding Globulin (TBG) Inhibition Assay, Great Lakes Toxicology and Ecology Division (GLTED) Lab (AID 2284343).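 Also: active chemicals lower fluorescence versus DMSO baseline by displacing probe.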 A digest of the protocol: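 Measures how far test chemicals displace ANSA bound to purified human TBG. The read-out is fluorescence at 380 nm excitation and 475 nm emission, taken after 2 h of incubation.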

A short description of assay [1]: CCTE_Mundy_HCI_iCellGluta_NOG_NeuriteLength: CCTE's Neurite Outgrowth Assay in iCellGluta cells for Neurite Length, Mundy Lab (AID 2284318). A digest of the protocol: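 Automated high-content imaging of betaIII-tubulin (Alexa Fluor-488) and Hoechst-stained cells gave neurite length, normalized to the DMSO baseline.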
Assay [2] in a line: IUF_NPC1_cytotoxicity_72hr: Cytotoxicity Assessment at 72 hours in the Leibniz Research Institute for Environmental Medicine (IUF) Neural Progenitor Cell Proliferation Assay (NPC1) (AID 2284332).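 Also: rising LDH signal means more cytotoxicity.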 A digest of the protocol: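 hNPC spheres (fetal brain, gestational week 16-19) grown under proliferative EGF/FGF conditions, pH 7.2-7.6, were treated continuously for 72 h. Cytotoxicity came from LDH-coupled resazurin fluorescence in each well's supernatant.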

Assay [3] in a line: CCTE_Mundy_HCI_iCellGluta_NOG_NeuronCount: CCTE's Neurite Outgrowth Assay in iCellGluta cells for Neuron Count, Mundy Lab (AID 2284340).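 Also: cells fixed about 48 h after compound addition.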 A digest of the protocol:
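Neuron count read by automated high-content imaging of Hoechst 33342 and betaIII-tubulin/Alexa Fluor-488 labelling in human iPSC glutamatergic neurons. Activity fitted relative to DMSO.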

Assay [4] in a line: CCTE_Mundy_HCI_iCellGluta_NOG_NeuriteCount: CCTE's Neurite Outgrowth Assay in iCellGluta cells for Neurite Count, Mundy Lab (AID 2284342).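 Also: chemical exposure about 48 hours starting 2 hours after plating.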
The subject of a further assay is IYD (gene 389434). Put plainly: CCTE_GLTED_hIYD: CCTE's human Iodotyrosine Deiodinase (xIYD) Inhibition Assay, Great Lakes Toxicology and Ecology Division (GLTED) Lab (AID 2284317).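 Also: cell-free human IYD enzyme made in baculovirus insect cells; iodide freed from monoiodotyrosine measured by cerium arsenite color change at 420 nm.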 A digest of the protocol:
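First, recombinant human IYD (baculovirus-insect cells), MIT and chemical incubated 3 h. Next, iodide isolated on Dowex. Finally, Sandell-Kolthoff rate read at 420 nm, with platewise normalization to MNT and solvent controls.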

A short description of assay [5]: CCTE_Deisenroth_5AR_NBTE_donor: CCTE's 5alpha-reductase NanoBRET Target Engagement Assay […], Deisenroth Lab (AID 2284319; active = hit-call score of the fitted dose curve at least 0.9, where 1 is the maximum; inactive = score below 0.9). Conditions: actives raise or lower the signal. A digest of the protocol: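 HEK293T cells were reverse transfected with an SRD5A2-NanoLuc vector for 20 h, exposed to test chemical (8 points, 10 nM - 29.9 uM) for 3 h, then testosterone tracer for 2 h more. Donor luminescence (460 nm) was read; bidirectional fit versus DMSO.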
Background: In BRET a luciferase serves as donor, and the signal depends on an acceptor being close.

A short description of assay [6]: CCTE_Deisenroth_5AR_NBTE_acceptor: CCTE's 5alpha-reductase NanoBRET Target Engagement Assay - Autofluorescence Screen, Deisenroth Lab (AID 2284321; active = hit-call score of the fitted dose curve at least 0.9, where 1 is the maximum; inactive = score below 0.9;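 also: compound fluorescence in the acceptor channel under 460 nm excitation flags autofluorescence artifacts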). Conditions: actives raise or lower the signal. A digest of the protocol:
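Acceptor-channel fluorescence flags artifacts, with excitation fixed at 460 nm. Nominal 100 uM chemical samples were read in triplicate runs, and signal changes were fitted in both directions relative to DMSO.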

For a further assay, the system named is SRD5A2 (gene 6716). Put plainly: CCTE_Deisenroth_5AR_NBTE_ratio: CCTE's 5alpha-reductase NanoBRET Target Engagement Assay - Ratio, Deisenroth Lab (AID 2284322; active = hit-call score of the fitted dose curve at least 0.9, where 1 is the maximum; inactive = score below 0.9). Conditions: actives raise or lower the signal. A digest of the protocol:
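Reverse-transfect HEK293T with pNLF1-C-SRD5A2, express 20 h. Pre-incubate cells with chemical 3 h (8-point series, 10 nM - 29.9 uM, duplicate). Add testosterone tracer, 2 h more. Add substrate/inhibitor, read donor and acceptor emission.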

Assay [7] is described as follows: VALA_TUBHUV_Antagonist_TubuleLength: VALA Sciences human Umbilical Vein Endothelial Tubule Formation (TUBHUV) Antagonism Assay (AID 2284325). A digest of the protocol:
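HUVEC–HDF co-culture (1:3) pre-grown 3 days with 10 ng/ml VEGF, then 3 days with compound plus VEGF. Fixed, nuclear and CD31 stained; total tubule length by imaging versus 0.1% DMSO; suramin 100 uM positive control.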

The nature of assay [8]: VALA_MIGHUV1_ScratchOnly_WoundArea: VALA Sciences human Umbilical Vein Endothelial Cell Migration (MIGHUV) Assay, Area of Scratch Wound Inhibited Recovery (AID 2284336). A digest of the protocol: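 HUVEC monolayers (9000 cells/well) were scratched after 24 h, dosed within 30 min (six concentrations, triplicate, 0.1% DMSO), allowed 24 h recovery, then fixed. Hoechst-stained nuclei in the wound imaged; cytochalasin D as reference.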

Assay [9] can be described thus: VALA_TUBHUV_Agonist_TubuleLength: VALA Sciences human Umbilical Vein Endothelial Tubule Formation (TUBHUV) Agonism Assay (AID 2284337). A digest of the protocol: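 HUVEC co-cultured with fibroblasts (1:3) 3 days in 10 ng/ml VEGF, then 3 days with compound plus VEGF; 0.1 % DMSO neutral control. Fixed, nuclear and CD31 stained; tubule length by fluorescence imaging.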

Assay [10] in a line: VALA_TUBIPS_Agonist_CellCount: Viability Assessment in the VALA Sciences human iPS-derived Endothelial Tubule Formation (TUBIPS) Agonism Assay (AID 2284338).
Assay [11] is described as follows: TAMU_PeakParms_SingleDonor1434_Asystole: Texas A&M University (TAMU) 1.5-hr Human Induced Pluripotent Stem Cell (iPSC)-derived Cardiomyocytes Calcium (Ca+2) Flux Assay for Cardiotoxicity: Asystole (quiescence of beating) (AID 2284328). A digest of the protocol: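 Human iPSC-derived cardiomyocytes (donor 1434) were exposed to 0.2, 1, 10 and 100 uM compound in 0.5% DMSO for 90 min at 37C. Ca2+-dye fluorescence gave average peak frequency; POD is EC95, a 95% beat-rate drop versus DMSO.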

The nature of assay [12]: VALA_MIGHUV1_ScratchOnly_CellCount: Viability Assessment in the VALA Sciences human Umbilical Vein Endothelial Cell Migration (MIGHUV) Assay, Scratch Wound Inhibited Recovery (AID 2284327). A digest of the protocol:
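HUVEC scratched after 24 h culture, chemical added within 30 min at 6 concentrations in triplicate (0.1% DMSO vehicle). After 24 h recovery, fixed cells were counted by Hoechst nuclear imaging in the wound area.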

As to `CCCN(CCC)c1c([N+](=O)[O-])cc(C(F)(F)F)c(N)c1[N+](=O)[O-]`, the half-maximal activity concentration (AC50) with SERPINA7 (gene 6906) is 0.322 µM (active).

In the case of `Cc1nn(C)c(Oc2ccccc2)c1C=NOCc1ccc(C(=O)OC(C)(C)C)cc1`, the values for the AC50 in assay [1], in assay [3] and in [4] were 0.353 µM (active), 6.47 µM (active) and 1.39 µM (active), respectively. In [2], the outcome was inactive.

For `CC(C)CCCCCCc1ccc(O)cc1`, the AC50 in the assay with IYD (gene 389434) is 48.4 µM (active); in the assay on SERPINA7 (gene 6906) it was 5.2 µM (active). The outcome (in assay [5]; in assay [6]; in the assay on SRD5A2 (gene 6716); in [7]; in assay [8]; in [9]) was inactive. In addition, the outcome in assay [10] was inactive.

Consider `COCCO`, for which the result in assay [11] was inactive.

Take `CSC(=O)c1cccc2nnsc12`: the outcome in assay [2] and in assay [4] was inactive.

On to `COC(=O)CSc1cc(N=c2sc(=O)n3n2CCCC3)c(F)cc1Cl`, for which the AC50 in the assay on SERPINA7 (gene 6906) is 25.9 µM (active).

As for `CC(=O)[C@H]1CC[C@H]2[C@@H]3CCC4=CC(=O)CC[C@]4(C)[C@H]3CC[C@]12C`, the result in [11] was inactive.

Consider `S=C(S)NCCNC(=S)S.[Mn+2].[S-]C([S-])=NCCN=C([S-])[S-].[Zn+2]`, for which the molecule was classed as inactive in [1], in [7], in assay [12], in [2], in [8] and in assay [10]. Further, the outcome in assay [3] and in assay [4] was inactive.

As to `O=C(c1ccccc1)C1CCCCC1`, the AC50 with SERPINA7 (gene 6906) was 50 µM (active).

As to `S=C([S-])NCCNC(=S)[S-].[Mn+2]`, in assay [2], the molecule was classed as inactive.

Take `CC1(C)C(C=C(Cl)Cl)C1C(=O)OCc1cccc(Oc2ccccc2)c1` (configuration not stated): the outcome (in assay [5]; in assay [6]; in the assay on SRD5A2 (gene 6716); in [11]) was inactive.

Regarding `N[C@@H](Cc1cc(I)c(Oc2ccc(O)c(I)c2)c(I)c1)C(=O)O`, the molecule was classed as inactive in [7], in assay [8], in [9] and in assay [10].

Usually AC50 stands for the concentration giving half of the maximal activity seen.
